# The campaign covered roughly 3,400 compounds. About 840 (25%) were called active. About 11% were inconclusive and are not listed.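 The calls were made as follows: active = fitted half-maximal concentration of signal decrease at or below twice the sample's top tested concentration; inconclusive = flat curve between -70 and -30 percent, or poor fit; inactive = flat within 30 percent, signal rise, or potency above limit.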 A selection follows. Potency and affinity values are given separately.
# Test: T. gondii growth inhibition with IFN-gamma, dose response, cell-based, ME49Luc, HeLa, luciferase, 72 h (AID 1259418)
# Details: T. gondii ME49Luc in IFN-y HeLa, stronger effect = lower value, -100% = high-dose IFN-γ control wells; at 19.5 µM unless noted
row,Compound,max activity
1,Cc1ccc(NC(=O)N2CCN(Cc3nc(-c4ccccc4C)oc3C)CC2)cc1,9.16% [at 2.6 µM] (inactive)
2,CCOC(=O)c1ccc(NC(=O)N2CCN(Cc3nc(-c4cccc(Cl)c4)oc3C)CC2)cc1,13.5% [at 1.35 µM] (inactive)
3,Cc1ccc(-c2nc(CN3CCN(C(=O)NC(C)C)CC3)c(C)o2)cc1,-10.1% [at 0.35 µM] (inactive)
4,Cc1ccc(-c2nc(CN3CCN(C(=O)Nc4cccc(C)c4)CC3)c(C)o2)cc1,-23.6% (inactive)
5,Cc1ccc(-c2nc(CN3CCN(C(=O)Nc4ccc(Cl)cc4)CC3)c(C)o2)cc1,22.8% [at 0.16 µM] (inactive)
6,CCCNC(=O)N1CCN(Cc2nc(-c3ccc(OCC)cc3)oc2C)CC1,7.68% (inactive)
7,CCc1ccc(NC(=O)N2CCN(Cc3nc(-c4ccc(C)cc4)oc3C)CC2)cc1,-17.1% [at 0.68 µM] (inactive)
8,Cc1ccc(NC(=O)N2CCN(Cc3nc(-c4ccc(C)cc4)oc3C)CC2)cc1,13.6% [at 0.16 µM] (inactive)
9,COC(=O)c1cccc(NC(=O)Nc2ccc(-c3nc(-c4ccc(C)cc4C)co3)cc2)c1,21.2% (inactive)
10,Cc1ccc(-c2coc(-c3ccc(NC(=O)c4ccccc4)cc3)n2)c(C)c1,20.4% [at 10 µM] (inactive)
11,Cc1ccc(-c2coc(-c3ccc(NC(=O)Nc4ccc5c(c4)OCCO5)cc3)n2)c(C)c1,48.2% (inactive)
12,Cc1ccc(CNC(=O)C2(C)CCC(=O)N2CCc2c[nH]c3ccccc23)cc1 (stereo not drawn),-12.5% [at 0.35 µM] (inactive)
13,O=C(Nc1ccc(-c2nc(-c3ccccc3)co2)cc1)Nc1ccccc1Br,65.8% [at 10 µM] (inactive)
14,Cc1ccc2c(c1C)-n1cccc1C1(CCN(C(=O)CC(C)C)CC1)N2,7.04% [at 0.68 µM] (inactive)
15,O=C(Cc1ccccc1Cl)N1CCC2(CC1)Nc1ccccc1-n1cccc12,15.3% [at 10 µM] (inactive)
16,COc1ccc(S(=O)(=O)N2CCC[C@@H]2C(=O)NCCc2csc(C)n2)cc1Cl,8.05% [at 10 µM] (inactive)
17,CCOCCCNC(=O)c1ccc2ccc(N3CCN(CC4CC4)CC3)n2c1,42.5% (inactive)
18,CCOc1cccc(-c2noc(-c3nnn(Cc4nc(-c5cccc(C)c5)oc4C)c3C)n2)c1,8.84% (inactive)
19,CCOc1ccc(-c2nc(CN3CCN(C(=O)Nc4cccc(OC)c4)CC3)c(C)o2)cc1,16.9% [at 0.35 µM] (inactive)
20,CCOc1ccc(-c2nc(CN3CCN(C(=O)NCCc4ccccc4)CC3)c(C)o2)cc1,-9.01% [at 0.68 µM] (inactive)
21,Cc1ccccc1-c1nc(CN2CCN(C(=O)Nc3ccccc3)CC2)c(C)o1,-12.3% [at 2.6 µM] (inactive)
22,COc1ccc(NC(=O)N2CCN(Cc3nc(-c4ccc(C)cc4)oc3C)CC2)cc1OC,9.7% (inactive)

row,Compound,max activity
1,O=C(Cc1ccc(Cl)cc1)Nc1ccc(-c2nc(-c3ccccc3)co2)cc1,17.2% [at 2.6 µM] (inactive)
2,CCOC(=O)C(=O)Nc1ccc(-c2nc(-c3ccc(C)cc3C)co2)cc1,44.4% (inactive)
3,CC(C)c1ccc(C(=O)N=C(N)N)cc1S(C)(=O)=O,11.6% (inactive)
4,CCS(=O)(=O)N1CC(=O)N2[C@H](CO)[C@@H](c3ccc(-c4cccc(F)c4)cc3)[C@@H]2C1,-8.63% (inactive)
5,Cc1ccsc1C(=O)N1CCc2nc(-c3cnn(C)c3)nc(NC(C)C)c2C1,-26.1% [at 0.16 µM] (inactive)
6,CCOc1ccc(-c2nc3c(s2)CN(S(=O)(=O)c2cccc(C)c2)CC3)cc1,29% (inactive)
7,COc1ccc(-c2nc3c(s2)CN(S(=O)(=O)c2cccc(F)c2)CC3)cc1,9.88% (inactive)
8,Cc1ccc(-c2coc(-c3ccc(NC(=O)Nc4ccccc4C)cc3)n2)c(C)c1,21.8% [at 10 µM] (inactive)
9,Cc1ccc(OCC(=O)Nc2ccc(-c3nc(-c4ccc(C)cc4)co3)cc2)cc1,20.2% (inactive)
10,COc1ccccc1-c1nc(Cn2c(=O)c3c(C)cc(C)nc3n(-c3ccccc3)c2=O)c(C)o1,9.28% [at 2.6 µM] (inactive)
11,Cc1ccc2c(c1C)-n1cccc1C1(CCN(C(=O)COc3ccc(Cl)cc3)CC1)N2,-7.41% [at 1.35 µM] (inactive)
12,O=C(CCC1Nc2c3ccccc3nc(=S)n2C1=O)NCc1cccs1 (stereo not drawn),14.7% [at 5 µM] (inactive)
13,Cc1nc(OCC(=O)Nc2ccccc2C)c2ccccc2n1,19.6% [at 0.68 µM] (inactive)
14,COc1ccc(C[C@H]2CN(C(=O)c3ccnn3C)CC[C@H]2OC)cc1,30.4% (inactive)
15,CO[C@@H]1CCN(c2ncccn2)C[C@@H]1Cc1cccc(C)c1,9.87% (inactive)
16,O=S(=O)(c1cccc(C(F)(F)F)c1)N1CCC(N2CCOCC2)CC1,20.6% [at 0.16 µM] (inactive)
17,CN(C)C(=O)CN1CCOCC2(CCN(CC3CCOC3)CC2)C1 (stereo not drawn),23.8% (inactive)
18,Cc1ccc(C)c(-c2coc(-c3ccc(NC(=O)NC4CCCC4)cc3)n2)c1,6.74% (inactive)
19,Cc1ccc2c(c1C)-n1cccc1C1(CCN(C(=O)CC3CCCCC3)CC1)N2,-13.7% [at 0.16 µM] (inactive)
20,CCC(CC)C(=O)N1CCC2(CC1)Nc1ccc(C)c(C)c1-n1cccc12,-6.76% [at 0.35 µM] (inactive)
21,CCOc1ccc(S(=O)(=O)N2CCC[C@@H]2C(=O)NCCc2csc(C)n2)cc1,-13.1% (inactive)

# — PubChem BioAssay AID1259418 (Broad Institute, 2018)
